Measured values as given in ChEMBL document CHEMBL4513141, “CO-ADD screening of NIH (USA) - Clinical Collection” (2021).
Results with a measured potency or affinity are listed apart.

Each compound was assayed on Escherichia coli. Conditions: Concentration 20 uM; ASSAY_TEST Inhibition of Bacterial Growth; detection method Absorption (OD600); MEDIA CAMHB; plate type 384well; NBS; CORNING #3640; time 18 hr.
Nc1nc(O)c2ncn(CCC(CO)CO)c2n1 [PENCICLOVIR] gave an Inhibition of 2.89%. CCN(CC)CCNC(=O)c1cc(Cl)c(N)cc1OC.Cl showed an Inhibition of -6.93%. In the case of CC1CNc2c(cccc2S(=O)(=O)N[C@@H](CCCNC(=N)N)C(=O)N2CC[C@@H](C)C[C@@H]2C(=O)O)C1 (stereo partly specified) [ARGATROBAN], the Inhibition is reported as -1.85%. Compound Nc1nc(=O)c2nc(CNc3ccc(C(=O)N[C@@H](CCC(=O)O)C(=O)O)cc3)cnc2[nH]1 [FOLIC ACID] has an Inhibition of -0.13%. CCN(CC)CCOC(=O)C1(C2CCCCC2)CCCCC1.Cl [DICYCLOMINE HYDROCHLORIDE] was tested, and the Inhibition was 0.37%. Work on CC(C)OC(=O)CCC/C=C\C[C@@H]1[C@@H](CC[C@@H](O)CCc2ccccc2)[C@H](O)C[C@@H]1O [LATANOPROST] yielded an Inhibition of 1.96%.
